Screening data deposited in PubChem by National Center for Advancing Translational Sciences (NCATS).
GAA glycogen: GAA glycogen-cleavage inhibition or activation; recombinant GAA, glycogen substrate, Amplex Red glucose oxidase fluorescence; AID 2100; 300,000 compounds, 0.38% hits; Potency, µM (titrated, usually from 76.4 µM), for the others: at the top dose activity change, negative = inhibition, usual class: inhibitors; P10253;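 further: potency means the concentration at half of the fitted maximal effect; 0% = full enzyme reaction and -100% = no-enzyme basal signal; the screen sought inhibitors and activators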
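Recombinant enzyme (4 nM final) with compounds titrated up to 77 uM and bovine liver glycogen (30 ug) in citrate pH 5.0, 0.01% Tween-20, 37 C 40 min. Released glucose detected by Amplex Red/glucose oxidase (Ex 573/Em 610); AC50 from Hill fits.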
GAA spleen mod: inhibitors or activators of human alpha-glucosidase in spleen homogenate; Potency, µM (highest dose often 79.9 µM), without a hit: top-dose activity change, negative = inhibition, usual class: inhibitors; P10253; human spleen homogenate, 4-MU-alpha-glucoside fluorescence; 240,000 compounds, 0.006% hits;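 further: potency means the concentration at half of the fitted maximal effect; 0% = enzyme with vehicle and -100% = no enzyme basal signal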
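AC50 values come from Hill-equation fits of concentration-response data, normalized to no-enzyme and full-activity controls. Enzyme source: 1 ug human spleen homogenate; 1 mM fluorogenic 4-MU glucoside, pH 5.0 citrate buffer, 37 C, 40 min.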
N370S GC: N370S glucocerebrosidase modulation, Gaucher chaperone candidate; AID 2101; Potency, µM (top dose mostly 59.4 µM), inactives show top-dose activity change, negative = inhibition, actives largely listed as inhibitors; 330,000 compounds, 0.092% hits; N370S GC spleen homogenate, 4MU-glucoside fluorescence;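 further: potency means the concentration at half of the fitted maximal effect; 0% = full enzyme activity and -100% = no enzyme basal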
aGal spleen mod: inhibits or activates alpha-galactosidase in human spleen homogenate. human spleen homogenate, 4MU-alpha-Gal fluorescence, 40 min. Potency, µM (titrated, usually from 80 µM), without a hit: top-dose activity change, negative = inhibition, most hits filed as inhibitors. 240,000 compounds, 0.008% hits. AID 2107;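 further: potency means the concentration at half of the fitted maximal effect; 0% = enzyme with vehicle and -100% = no enzyme basal signal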
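Human spleen homogenate (1 ug) as enzyme source, 4-methylumbelliferyl-alpha-D-galactopyranoside 1 mM final, citrate/phosphate pH 5.0 with 0.01% Tween-20. Compounds 40 min at 37C, NaOH/glycine stop; fluorescence Ex 365/Em 440, Hill-fit AC50.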
GAA inh: blocks human lysosomal alpha-glucosidase; 200,000 compounds, 0.005% hits; purified human GAA, 4-MU-alpha-glucoside fluorescence; Potency, µM (series often up to 76.9 µM), for the others: at the top dose activity change, negative = inhibition, most hits filed as inhibitors; P10253;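 further: potency means the concentration at half of the fitted maximal effect; plate controls were uninhibited enzyme wells for no effect and no-enzyme background for full effect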
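qHTS format, compound range up to 77 uM. Human lysosomal enzyme at 4 nM, 400 uM 4-MU glucoside substrate, pH 5.0, 20 min room temperature; fluorescence after alkaline stop gives activity normalized to controls.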
GLA inh pH 4.5: inhibitors of human alpha-galactosidase A at pH 4.5 | activity change, negative = inhibition, % at 105 µM | AID 1467 | purified enzyme, 4-MU-alpha-Gal fluorescence, pH 4.5 | 230,000 tested, under 10 active;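 further: 0% = full activity with enzyme and -100% = basal without enzyme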
Target sequence (P06280 whole entry, looked up): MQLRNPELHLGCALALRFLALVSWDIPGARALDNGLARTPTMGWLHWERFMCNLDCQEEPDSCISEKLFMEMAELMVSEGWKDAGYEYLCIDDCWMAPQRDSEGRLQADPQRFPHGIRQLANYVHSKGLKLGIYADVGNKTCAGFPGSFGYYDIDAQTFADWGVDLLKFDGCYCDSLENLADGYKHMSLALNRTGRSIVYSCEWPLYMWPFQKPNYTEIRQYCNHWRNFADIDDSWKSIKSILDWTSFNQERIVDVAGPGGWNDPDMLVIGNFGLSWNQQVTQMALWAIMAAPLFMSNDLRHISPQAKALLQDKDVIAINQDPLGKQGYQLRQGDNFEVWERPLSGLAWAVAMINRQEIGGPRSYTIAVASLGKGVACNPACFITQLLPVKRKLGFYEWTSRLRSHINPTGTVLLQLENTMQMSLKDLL
* hit, by the source's call; ? = inconclusive; / = not tested or not shown; [ ] = another dose, or the depositor's remark. Rows were chosen to be rich in hits. Some 0.41% of all compounds tested hit in one or more screens of this group. The call rests on the fitted dose curve; in most records, active means well fitted curve in the direction sought with a large enough effect; inconclusive means small, poorly fitted or top-dose-only effect, or another doubt; inactive means no such curve, though single readings can be large; an effect the other way counts as inactive or inconclusive.

SMILES	GAA glycogen	GAA spleen mod	N370S GC	aGal spleen mod	GAA inh	GLA inh pH 4.5
Cc1cc(C)cc(N2C(N)=NC(N)=NC2c2ccccc2F)c1 (stereo unspecified)	-12.1%	/	15.8µM*	/	/	/
Cc1ccc(C(=S)N2CCN(Cc3ccccc3)CC2)cc1	-2.6%	-2.3%	12.8%	-4.0%	-2.7%	-8.4
O=C(Nc1c(-c2ccccc2)nc2ccc(Cl)cn12)c1cccs1	4.6%	-4.0%	-4.1%	1.7%	-4.9%	3.7
Oc1ccc(C2Nc3cccc4cccc(c34)N2)c(O)c1	19.8µM*	-5.0%	-3.9%	8.3%	2.7%	-24.7
CN(CCOc1ccc(Cl)cc1)c1ccc(S(=O)(=O)N2CCCCC2)cn1	-4.5%	-5.0%	?	4.4%	0.4%	-2.0
CCc1ccccc1NC(=O)CSc1nnc2ccc3ccccc3n12	12.5%[76.3 µM]	/	/	/	/	/
CCNc1ccc(S(=O)(=O)N(C)C)cc1NCC(=O)Nc1ccc(F)c(Cl)c1	10.3%	0.7%	7.94µM*	2.0%	-10.7%	-22.8
CN(C)c1ncc2nc(CCc3ccccc3)c(=O)n(-c3ccccc3)c2n1	/	8.3%	27.4%	11.8%	/	/
Cc1cccc(-c2ccc(C=Nc3c(C)n(C)n(-c4ccccc4)c3=O)o2)c1	3.95µM*	3.6%	0.7%	6.3%	-16.3%	0.2
COc1ccc(-c2coc3cc(O)cc(O)c3c2=O)cc1	-5.9%	-4.2%	?	-7.5%	-1.3%[15.4 µM]	2.9
Nc1nc(N2CCN(Cc3ccccc3)CC2)n[nH]1	5.62µM*	-4.2%	-0.9%	3.8%	7.1%	7.8
CCOc1ccc2c(c1)-c1c(ssc1=S)C(C)(C)N2	20µM*	?	-3.8%	-10.2%	-3.3%	-6.3
CCOc1cc2c3c(c1)C1(Nc4ccccc4S1)C(=O)N3C(C)(C)CC2C (stereo unspecified)	35.5µM*	-0.6%	14.5%	-1.6%	-6.6%	-5.9
O=C(Nc1ccc(NC(=O)c2cccs2)cn1)c1ccccc1	12.2%	-9.3%	0.9%	-4.0%	6.6%	6.0
Oc1ccc(NC(=S)N=Nc2c(O)[nH]c3ccccc23)cc1	39.8µM*	-3.5%	-15.9%	-1.5%	-1.9%	3.8
COc1cc(C2C(C#N)=C(C)NC3=C2C(=O)CC(C)(C)C3)cc(OC)c1O (stereo unspecified)	12.5µM*	-1.6%	-3.0%	3.2%	-8.3%	-3.5
CCOC(=O)CNc1c(-c2ccc(O)cc2)nc2ccccn12	35.2µM*	4.1%	-10.3%	-10.0%	0.2%	-2.8
C=CC[n+]1c(-c2ccc(OC)c(OC)c2)csc1NNC(=O)Nc1ccccc1	31.6µM*	4.5%	-2.7%	4.6%	-4.1%	0.4
CCOC(=O)Cc1csc(NC(=O)/C=C\c2ccccc2Cl)n1	-6.7%	-17.8%	-4.5%	4.7%	1.5%	-19.2
O=c1[nH][nH]cc1C=Nc1ccccc1O	?	-19.9%	7.0%	-2.4%	5.6%	-5.7
O=C(CCc1nnc(C2CCCCC2)o1)NCc1ccc(F)c(F)c1	-4.7%	0.3%	6.8%	-4.4%	/	4.5
CCOc1ccc(NC(=O)N2CCC(CN3CCc4ccccc4C3)CC2)cc1	50.1µM*	/	/	/	/	/
Oc1ccc(/C=N/N2CCN(c3ccccn3)CC2)cc1	11.2µM*	-3.4%	3.2%	-4.7%	/	3.5
C/C=C1\COC(C(=O)NCCN2CCOCC2)(C(F)(F)F)C=C1C=C(C)C (stereo unspecified)	/	-2.9%	14.1µM*	1.7%	/	/
COc1ccccc1S(=O)(=O)Cc1ccc(C(=O)N2CCN(c3cc(Cl)ccc3C)CC2)o1	8.7%[76.3 µM]	/	/	/	/	/
CN(C)S(=O)(=O)c1cccc(C(=O)Nc2ccc(N3CCOCC3)cc2)c1	-2.3%	4.7%	2.2%	7.1%	/	1.3
Cc1ccc(Nc2c(-c3ccc(C)o3)nc3cnccn23)cc1	-17.5%	5.0%	-0.2%	2.7%	-1.8%	-1.5
